Compound activity: PubChem, National Center for Advancing Translational Sciences (NCATS)
NPC1 promoter act: qHTS Assay for NPC1 Promoter Activators. Huh7 NPC1 promoter luciferase reporter, 24 h. Potency, µM (doses to about 9.22 µM), actives largely listed as activators. 2.4% of 320,000 active; also: nearly all actives have a fitted effect of over 60% in size
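Readout is luciferase luminescence, reflecting NPC1 promoter activation in stably transfected Huh7 cells after 24 h compound exposure at 37 °C in reduced-serum medium with 10% FBS.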
ELG1 genotox: qHTS screen for small molecules that induce genotoxicity in human embryonic kidney (HEK293T) cells expressing luciferase-tagged ELG1; HEK293T ELG1-luciferase reporter, luminescence, 16 h; Potency, µM (series often up to 46 µM), actives largely listed as activators; 1.3% of 330,000 active; AID 504466, 2011; also: nearly all actives have a fitted effect of over 60% in size
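Genotoxicity was scored as increased ELG1-luciferase reporter signal, measured by ONE-Glo luminescence (30 min, room temperature). Compound or vehicle exposure of the HEK293T reporter cells lasted 16 hr at 37°C.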
FLuc modulator: qHTS profiling assay for firefly luciferase inhibitor/activator using purifed enzyme and Km concentrations of substrates (counterscreen for miR-21 project) | Potency, µM (titrated, usually from 57.5 µM), actives largely listed as inhibitors | purified FLuc, Km substrates, luminescence inhibition | 6.9% of 360,000 active | Luciferin 4-monooxygenase (Photinus pyralis), P08659; also: nearly all actives have a fitted effect of over 55% in size
Target sequence (P08659 whole entry, looked up): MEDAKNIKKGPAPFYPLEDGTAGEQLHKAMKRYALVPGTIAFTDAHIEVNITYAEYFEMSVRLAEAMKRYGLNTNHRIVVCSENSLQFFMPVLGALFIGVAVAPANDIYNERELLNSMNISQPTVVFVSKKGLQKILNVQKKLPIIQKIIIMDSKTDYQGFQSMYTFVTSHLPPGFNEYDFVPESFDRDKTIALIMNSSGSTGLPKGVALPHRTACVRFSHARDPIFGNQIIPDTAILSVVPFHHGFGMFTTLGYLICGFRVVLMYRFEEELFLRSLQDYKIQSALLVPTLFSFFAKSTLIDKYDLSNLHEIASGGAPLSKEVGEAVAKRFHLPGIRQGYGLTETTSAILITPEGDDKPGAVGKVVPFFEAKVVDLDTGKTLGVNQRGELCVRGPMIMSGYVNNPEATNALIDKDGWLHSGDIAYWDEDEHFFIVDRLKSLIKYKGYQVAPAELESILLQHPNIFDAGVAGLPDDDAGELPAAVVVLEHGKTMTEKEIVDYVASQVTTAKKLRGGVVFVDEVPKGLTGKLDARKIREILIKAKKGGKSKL
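Purified P. pyralis luciferase (10nM final) with 10uM D-luciferin and 10uM ATP (Km levels) in 50mM Tris acetate pH 7.5, 10mM Mg acetate, 0.01% Tween-20, 0.05% BSA; qHTS 6-point titration, ~60 µM downward; luminescence read.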
p53 reactivator: qHTS assay for re-activators of p53 using a Luc reporter. H1299 p53-A138V BP100-luciferase reporter, luminescence, 24 h. AID 504706, 2011. 0.063% of 320,000 active. Potency, µM (highest dose often 92.2 µM), hits mostly activators; also: nearly all actives have a fitted effect of over 45% in size
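H1299 (p53-null), stable ts p53-A138V + BP100-Luc; 1000 cells/well, Opti-MEM/10% FBS; cpd 4 pt, 1:5; 24 h, 37 deg C, 5% CO2; detection reagent 10 min RT; luminescence.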
SMN2 splice up: qHTS Assay for Enhancers of SMN2 Splice Variant Expression; 2.8% of 210,000 active; HEK293 SMN2-luciferase splicing reporter, luminescence, 30-36 h; AID 1458, 2008; Potency, µM (top dose mostly 46.1 µM), usual class: activators; also: nearly all actives have a fitted effect of over 55% in size
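HEK293 cells carry an SMN2 […]–luciferase reporter in which exon 7 inclusion puts luciferase in frame. Cells were plated 10-12 h before compound addition, then incubated 30-36 h at 37C. ONE-Glo luminescence was read; sodium butyrate at 4.5 mM final served as control.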
Rab9 prom act: qHTS Assay for Rab9 Promoter Activators; Huh7 Rab9 promoter-luciferase reporter, luminescence, 24 h; Potency, µM (highest dose often 9.22 µM), actives largely listed as activators; 2.8% of 320,000 active; AID 485297, 2010; also: nearly all actives have a fitted effect of over 60% in size
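Huh7 cells stably carrying a Rab9 promoter-luciferase reporter, 1500 cells per well in OP-MEM I with 10% FBS, treated with compound 24 hours at 37C. Luciferase activity read by luminescence after 10 minutes with Amplite reagent.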
Numbers stand for hits; – = inactive; ? = inconclusive; · = not tested or not shown; [ ] = remark or other dose. Hits are enriched below; roughly 7.4% of the tested compounds scored in any of these assays. Calls follow the shape of the dose curve; as a rule, active = well fitted curve in the direction sought with a large enough effect; inconclusive = small, poorly fitted or top-dose-only effect, or another doubt; inactive = no such curve, though single readings can be large; an effect the other way counts as inactive or inconclusive.

SMILES	NPC1 promoter act	ELG1 genotox	FLuc modulator	p53 reactivator	SMN2 splice up	Rab9 prom act
COc1ccc(-c2nn(-c3ccccc3)cc2CO)cc1	–	?	?	–	–	?
O=C(O)c1cc(-n2c(/C=C\c3ccc(F)cc3)nc3ccccc3c2=O)ccc1Cl	·	·	24µM	·	·	·
FC(F)(F)c1ccc(-c2csc(-c3ccno3)n2)cc1	–	–	27µM	?	·	–
CC(C)(C)C(=O)[C@H](C(c1ccccc1)N1CCOCC1)N1CCOCC1 (stereo not given in full)	·	·	·	·	–[9.22 µM]	·
CC(=O)c1ccc(NC(=O)COCc2cc(-c3ccc(F)cc3)on2)cc1	·	·	–	·	·	·
CCOc1ccccc1N1CCN(S(=O)(=O)c2cc(C)ccc2OC)CC1	?	?	17µM	–	·	2.5µM
CC(=O)N1CCC2(CC1)CN(Cc1ccccc1)C2	·	·	·	·	–	·
COc1ccc(/C=N/NC(=O)CCSc2nc3ccccc3s2)cc1OC	–	–	21µM	–	–	–
Cc1ccc(Nc2nc(N)nc(COC(=O)C3=COCCO3)n2)cc1	2µM	?	13.5µM	?	·	2.82µM
COCc1cc(C)nc2sc(C(=O)Nc3ccccc3Br)c(N)c12	–	–	8.5µM	–	·	–
Nc1cccc2cc(-c3ccccc3)oc12	4µM	?	4.8µM	?	·	?
CCOC(=O)c1cc(-c2ccc(C)cc2)n(CC(=O)Nc2ccc(OC)cc2OC)c1C	·	·	–	·	–	·
Cn1c(SCC(=O)Nc2ccc(N3CCOCC3)cc2)nnc1-c1ccccc1	–	–	17µM	–	–	–
CCCCn1nc(C(=O)N(CC(C)C)c2c(N)n(CCCC)c(=O)[nH]c2=O)c2ccccc2c1=O	–	–	–	–	·	–
Cc1cccc(-c2ccc(C=Nc3c(C)n(C)n(-c4ccccc4)c3=O)o2)c1	–	–	24µM	–	–	–
CCc1noc(C)c1C(=O)Nc1ccc(F)c(F)c1F	–	–	–	–	·	–
Cc1onc(-c2ccccc2Cl)c1C(=O)N(C)CC(=O)Nc1ccc(F)c(F)c1F	–	–	–	–	·	–
COc1ccc(NC(=O)C2(c3ccc(NC(=O)c4ccc(OC(C)=O)cc4)cc3)CCCC2)cc1	–	–	–	–	–	–
CCc1ccc(C(=O)Cn2ncc(Cl)c(Cl)c2=O)cc1	–	–	7.6µM	–	·	–
CC(C)(C)CNCCO	·	·	·	·	–[9.22 µM]	·
C[C@@H](O)[C@H]1C(=O)N2C(C(=O)O)=C(SCCN=CN)C[C@H]12	–	·	·	·	·	–
Cc1ccc(C(=O)Nc2ccc(NC(=O)c3cccs3)cc2)cc1[N+](=O)[O-]	–	?	–	–	–	–
CN(C)S(=O)(=O)c1ccc(C(=O)Nc2cccc(C(=O)O)c2)cc1	·	·	21.3µM	·	–	·
Cn1c(CCCOc2ccc(Cl)cc2Cl)nnc1SCC(=O)Nc1cccc(F)c1	–	–	4.8µM	?	–	–
Cc1ccc(-c2cc(N)n(Cc3ccc(Cl)cc3)n2)cc1	–	–	?	–	–	–
SMILES	NPC1 promoter act	ELG1 genotox	FLuc modulator	p53 reactivator	SMN2 splice up	Rab9 prom act
CCc1ccc(CC2S/C(=C(\C#N)C(C)=O)NC2=O)cc1 (stereo not given)	–	–	?	?	11.2µM	–
Cc1cc(NC(=O)COC(=O)c2ccccc2NCCO)no1	·	–	·	–	·	·
Cc1ccc(NC(=O)Cn2c(=O)n(CC(=O)NCCc3ccccc3)c(=O)c3ccccc32)cc1	·	·	–	·	–	·
Cc1cc(C)cc(NC(=O)CCc2nnc3n(C)c(=O)c4sccc4n23)c1	·	·	–	·	–	·
CCc1ccc(C(c2ccccc2)c2c(C)[nH]c3ccccc23)s1 (stereo not given)	·	·	–	·	·	·
Cc1ccc2nc(C3CCN(C(=O)NCc4ccccc4)CC3)[nH]c2c1	–	–	16.9µM	–	–	–
COc1ccc(Cn2c(-c3ccc(Br)cc3)c[n+]3ccccc23)cc1	–	–	11µM	?	11µM	–
OC1CCN(c2c3c(nc4cc(-c5ccc(Cl)cc5)nn24)CCC3)CC1	–	–	?	–	–	–
O=C(O)CCc1ccc(-c2cccs2)o1	–	–	–	–	–	–
Cc1ccccc1C(=O)NC(=S)Nc1sc2c(c1C#N)CCCC2	–	–	19µM	–	–	–
CNC(=S)N/N=C/c1ccc(-c2ccc(C(=O)O)cc2)o1	?	?	17µM	–	·	–
Cc1cccc(-c2oc3ccccc3c2C#CCCO)c1	–	–	–	·	·	–
COc1ccc(C(=O)NCC(=O)OCC(=O)c2c(C)[nH]c3ccccc23)cc1OC	·	–	·	–	·	·
Nc1nc(CCl)nc(Nc2ccccc2)n1	–	–	?	–	·	–
CC(Sc1ncnc2c1cnn2-c1ccccc1)C(=O)NCC1CCCO1 (stereo not given)	–	–	?	–	·	–
C=CCNC(=S)N/N=C/c1ccc(-c2ccc(OC)cc2)o1	–	–	19µM	–	–	–
CCNc1nc(N)nc(Oc2ccc(OCC(=O)OC)nn2)n1	·	·	–	·	–	·
Cn1c2ccc(F)cc2c2nnc(SCC(=O)Nc3cccc(O)c3)nc21	–	–	9.53µM	–	·	–
Cc1ccccc1C1C(=O)c2ccccc2C1=O	–	–	–	–	·	–
CC(NC(=O)COC(=O)c1ccc2c(=O)n3c(nc2c1)CCCCC3)c1ccccc1 (stereo not given)	–	–	–	–	·	–
CCc1ccccc1NC(=O)c1sc2nc(C)cc(C)c2c1N	–	–	?	·	·	–
COc1cccc(/C=N/c2nc3ccccc3n2C)c1O	–	–	?	·	·	–
O=C(Nc1nc2ccccc2[nH]1)c1ccc(OC(F)F)cc1	0.13µM	1.5µM	0.54µM	–	·	0.28µM
COC(=O)c1ccccc1NC(=O)Nc1cccnc1	–	–	15µM	–	–	–
COC(=O)Cc1c(C)nc2nc(Cc3ccccc3)[nH]n2c1=O	–	–	–[2.3 µM]	–	–	–
Cc1ccc2nc(-c3ccc(NC(=O)COc4ccccc4C(C)(C)C)cc3)sc2c1	·	·	9.5µM	·	?	·
COc1cccc(C(=O)Nc2cc(Cl)c(O)c(Cl)c2)c1	?	–	15µM	–	·	–
O=C(CCc1nc2ccccc2s1)N1CCN(S(=O)(=O)c2cccs2)CC1	–	–	–	–	–	–
O=[N+]([O-])c1ccc2nc(N3CCCC3)sc2c1	3.16µM	?	10.7µM	?	·	3.55µM
